# Pf growth 96h – inhibits malaria parasite growth, 96 h. Potency, µM (series often up to 28.7 µM), inactives show at the highest dose activity change, negative = inhibition, actives largely listed as inhibitors. P. falciparum luciferase reporter growth, 96 h. AID 504834. 320,000 compounds, 6.9% hits; further: potency means the concentration at half of the fitted maximal effect; on the % scale 0 is the no-effect control and ±100 the full control effect
#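 Luminescence readout: decreased luciferase signal marks inhibited growth of reporter-expressing P. falciparum in infected red cells (2% hematocrit, 0.05% parasitemia final), exposed to compound two generations (96 h, 37 C, 5% CO2).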
# Lassa entry inh – blocks Lassa virus binding to or entry into cells; Lassa virus pseudotype entry inhibition, cell reporter; Potency, µM (doses to about 37.9 µM), for the others: at the top dose activity change, negative = inhibition, most hits filed as inhibitors; 300,000 compounds, 1.2% hits; calls by dose curve; tested in HEK293 cells; further: potency means the concentration at half of the fitted maximal effect; on the % scale 0 is the no-effect control and ±100 the full control effect; nearly all actives have a fitted effect of over 50% in size
# Marburg entry inh – Marburg virus entry inhibition; Marburg virus pseudotyped entry inhibition, cell reporter; Potency, µM (highest dose often 37.8 µM), without a hit: at the highest dose activity change, negative = inhibition, most hits filed as inhibitors; 300,000 compounds, 1.8% hits; calls by dose curve; tested in HEK293 cells; further: potency means the concentration at half of the fitted maximal effect; on the % scale 0 is the no-effect control and ±100 the full control effect
# CHX counter – counter-screen for Shiga toxin inhibitors: cycloheximide protein synthesis inhibition | max response, % | 300,000 compounds, 12% hits | cell reporter, cycloheximide protein synthesis inhibition counterscreen; in the data active means max response mostly above about 13%, no sharp cut-off; inactive means mostly below about 14%; further: read at 38.3 µM for the half of the compounds with a filed dose; 0% is about no effect
# Pf growth 48h – P. falciparum growth inhibition at 48 hours (one generation); P. falciparum luciferase growth in erythrocytes, 48 h; Potency, µM (top dose mostly 28.7 µM), for inactives: at the highest dose activity change, negative = inhibition, usual class: inhibitors; 310,000 compounds, 5.9% hits; further: potency means the concentration at half of the fitted maximal effect; on the % scale 0 is the no-effect control and ±100 the full control effect
#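 Erythrocytes infected with P. falciparum carrying an integrated firefly luciferase reporter (2% hematocrit, 0.1% parasitemia final) were exposed to compounds in RPMI 1640 with 0.5% Albumax at 37 C, 5% CO2. Growth inhibition was scored as reduced luminescence.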
# Shiga inhibitor – inhibitors of Shiga toxin in Vero cells | 290,000 compounds, 9.2% hits | AID 2315 | Vero cells, Shiga toxin protein synthesis inhibition reporter | inhibition, % at 38.7 µM; in the data active means inhibition mostly above about 28%, no sharp cut-off; inactive means mostly below about 43%; further: 0% is about no effect
# Active calls of the source: *; i = inactive; ? = inconclusive; . = no result given; [ ] = dose if it differs, or a comment. A selection: hits, their analogues and other compounds. The true share with any hit is near 19%. Unless noted, the call rests on the fitted dose curve; in most records, active means well fitted inhibition curve with a large enough effect; inconclusive means small, poorly fitted or top-dose-only effect, or another doubt; inactive means no such curve, though single readings can be large or run the other way.
SMILES,Pf growth 96h,Lassa entry inh,Marburg entry inh,CHX counter,Pf growth 48h,Shiga inhibitor
O=C(Nc1ccccc1OC(F)(F)F)c1ccc([N+](=O)[O-])cc1,?,1.5%,-3.0%[46.1 µM],-1.6,0.0%,9.7
COc1ccc2c(CC(=O)Nc3ncc(C)s3)coc2c1,113.4%,0.3%[46.1 µM],?,32.9*,49.1%,86.0*
O=c1[nH]c(SCc2ccccc2)nc2[nH]ncc12,-26.4%,-10.4%,2.2%[46.1 µM],13.2,10.9%,27.6*
CCOC(=O)c1cc(C#N)c(SCC(=O)Nc2ccc(C(C)=O)cc2)[nH]c1=O,-1.8%,13.6%,8.0%[46.1 µM],17.4*,8.4%,46.9*
COc1cc(OC)cc(C(=O)N[C@H](C(=O)Nc2nc(-c3ccc(OC)c(OC)c3)cs2)C(C)C)c1,10.4µM*,.,.,12.9,13.1µM*,-3.6
CN(C)CCn1c(=O)n(C2CCCCC2)c(=O)c2c3c(sc21)CCCCC3,.,21.8%,-2.3%[46.1 µM],.,.,.
COC(=O)C1C(=O)c2c([nH]c(C(=O)OC3CCCC3)c2C)CC1C (stereo unspecified),.,?,?,47.1*,26.4%,49.4
CCC(=O)N1CCc2cc(Br)cc(S(=O)(=O)NCCCN(C)Cc3ccccc3)c21,?,18.4%,?,-3.0,?,-5.5
CC1CC(C)CN(c2oc(Cc3ccccc3)nc2C#N)C1 (stereo unspecified),?,?,19.6%,6.1,?,13.1
C/C=C/c1ccc(OCCSc2nc(C)cc(=O)[nH]2)c(OC)c1,-11.7%,?,3.5%,23.7*,?,77.0*
CCCN1CCC(=O)N(C(CSc2ccc(Br)cc2)c2ccccc2)CC1 (stereo unspecified),.,.,.,50.4*,.,76.8*
Nc1ncnc2c1ncn2[C@@H]1O[C@H](CNC(=O)[C@@H](N)Cc2ccccc2)[C@@H](O)[C@H]1O,.,.,3.8%,.,.,.
O=C(NNc1c2ccccc2nc2ccccc12)c1ccc(Cl)cc1,-1.2%,-5.7%[46.1 µM],?,-7.3,13.1µM*,-10.9
O=C(CCNS(=O)(=O)c1ccccc1)N1CCOCC1,8.3%,.,.,-2.1,5.9%,-4.6
COc1cc(NC(=O)c2cc(Cl)nnc2Cl)cc(OC)c1OC,?,.,.,-1.5,11.7µM*,-1.8
CCOc1cc(CNCCO)cc(Br)c1OCc1ccc(Cl)cc1,11.7µM*,?,?,-2.0,?,-7.1
Cc1noc(C)c1C(=O)NCCCc1ccccc1,.,8.0%,14.1%,0.4,-0.8%,-8.4
COc1ccc(NC(=O)c2cnn(-c3ccc(C)c(C)c3)c2C2CCNCC2)cc1OC,.,0.1%[46.1 µM],.,.,.,.
Cc1cc(C)cc(NC(=O)CSc2nccn2Cc2ccco2)c1,3.5%,3.4%,?,21.9*,20.3%,45.1
Cc1nn(Cc2ccccc2)c(C)c1NC(=O)c1noc2c1CCc1ccccc1-2,335.8%,.,5.3%,-2.0,.,-18.4
Cc1nnsc1C(=O)NNc1ccc(C(C)(C)C)cc1,-2.0%,-0.2%[46.1 µM],?,-2.6,-7.4%,-12.6
COc1ccc(Cc2c3cc(OC)c(OC)cc3cc[n+]2C)cc1OC,8.28µM*,.,.,-6.5,?,-4.8
Cc1ccc(NC(=O)CCC(=O)c2cccs2)c(O)c1,90.3%,.,.,65.7*,61.4%,74.3*
FC(F)(F)c1ccc(CN2CCN(Cc3ccco3)CC2)cc1,?,.,.,-1.7,14.4%,-7.7
O=C(Oc1ccc2[nH]cc(CCN3C(=O)c4ccccc4C3=O)c2c1)c1ccco1,-28.2%,13.7%,11.8%,27.1*,24.0%,41.0
SMILES,Pf growth 96h,Lassa entry inh,Marburg entry inh,CHX counter,Pf growth 48h,Shiga inhibitor
COc1ccc(C(=O)N/N=C(\C)Cn2nc([N+](=O)[O-])cc2C)cc1,-21.3%,-1.3%,?,15.7,4.8%,58.4*
Cc1nn(C)c(C)c1S(=O)(=O)N1CCCC(C(=O)N2CCN(c3ccc(Cl)cc3)CC2)C1 (stereo unspecified),?,-25.1%,?,-1.0,4.65µM*,-8.9
C#CCOCCOCCOCCNc1nc(N2CCN(C(=O)Cn3cc(CC(C)O)nn3)CC2)nc(N2CCN(C(=O)[C@H](CCCCN)n3cc(CCC(=O)O)nn3)CC2)n1 (stereo partly specified),-1.3%,5.4%,4.5%,-3.1,20.8%,-14.0
O=c1[nH]cc(NCCc2ccccc2)c(=O)[nH]1,-9.6%,-2.2%,17.3%[46.1 µM],16.1,28.9%,24.2
Cc1cc(OCC(=O)Nc2ccc(Br)cc2)cc2c1C(=O)CC(C)(C)O2,?,?,?,0.8,?,-10.3
COc1ccc(NS(=O)(=O)c2ccc(O)c(NC(=O)c3ccc(S(=O)(=O)N4CCCCCC4)cc3)c2)cc1,7.6%,-4.4%,?,-0.4,22.5%,9.1
CCCN1CCC(=O)N([C@H](COc2ccccc2)c2ccccc2)CC1,?,.,.,7.3,0.8%,27.7
COc1cc(Cl)c(C)cc1NC(=O)Cn1ncc2c3ccccc3n(Cc3ccccc3)c2c1=O,.,-10.7%[46.1 µM],-21.1%[46.1 µM],.,.,.
COc1cc(/C=N/NC(=O)c2cc3ccccc3[nH]2)ccc1O,?,.,.,7.4,?,13.9
Cc1c(C(=O)N2CCCCC2)sc(NC(=O)C2CC2)c1C#N,.,3.2%,10.1%,3.2,-5.3%,2.1
Cn1c(=O)[nH]c(=O)c2c1nc1n2CCS1,6.2%,?,1.4%[46.1 µM],-3.4,-1.7%,-4.6
CCC(Sc1nncn1C)C(=O)Nc1nnc(-c2ccccc2Cl)s1 (stereo unspecified),9.0%,.,.,17.4*,-2.6%,27.1
Cc1cc(Nc2nc3ccccc3nc2Cl)n(-c2ccccc2C)n1,1.47µM*,-5.9%,?,-3.3,1.47µM*,16.4
Nn1c(SCC(=O)Nc2ccc(F)cc2F)nnc1C1CCCCC1,0.5%,?,28.6%,41.9*,36.8%,55.3*
COc1ccc(OC)c(NC2c3ncccc3C(=O)N2Cc2ccco2)c1 (stereo unspecified),-9.4%,-2.0%,8.0%,-1.8,-8.2%,-11.4
O=C(c1ccccc1-n1cccn1)N1CCc2c([nH]c3ccccc23)C1c1ccccn1 (stereo unspecified),4.65µM*,?,?,11.4*,?,16.8
Cc1ccccc1NC(=O)CSc1nc2ccccc2c2nc(CCn3c(C)nc4ccccc43)nn12,.,1.2%[46.1 µM],.,.,.,.
CCn1ccnc1CN(C)Cc1cn(C)nc1-c1ccccc1F,9.28µM*,1.0%[46.1 µM],-16.6%[46.1 µM],-2.4,-4.2%,16.2
O=P(Oc1ccccc1)(Oc1ccccc1)N1CCN(c2ccc(F)cc2)CC1,-27.8%,?,10µM*,1.8,?,4.2
Cc1cc(N2CCOCC2)nc2ccc(NC(=O)CCC(=O)N3CCCCC3)cc12,0.0%,29.0%,-33.5%,8.3,0.0%,17.6
O=C(O)c1cncc(C#Cc2ccccc2)c1,-11.5%,9.1%[46.1 µM],19.9%[46.1 µM],0.9,18.8%,-7.1
Cc1cccc(C)c1OCCOCCN1CCN(C)CC1,-21.8%,?,?,4.6,.,25.5
Cc1ccccc1NC(=O)c1ccc2c(c1)OCCO2,-16.9%,28.8%,27.8%,18.1*,97.4%,136.9*

# Bioassay records: PubChem BioAssay, National Center for Advancing Translational Sciences (NCATS)
